The text below walks through data of PubChem BioAssay.

Active and inactive are the calls of the source.

A short description of experiment [1]: optical density shifts of acrAB sulA E. coli – strain DRC41, OD650, 48 h, E. coli filamentation inducer project, primary screen (AID 1152).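 Also: E. coli MC1000 strain DRC41 lacking acrAB efflux pump and sulA.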 The note with it: higher = more signal, called active from +8 up or from −8 down.
Experiment [2] is described as follows: probe aLefty1 binding on compound microarray – biochemical, small-molecule microarray, 635/667 nm fluorescence, primary screen (AID 1153).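 Also: score merges spot fluorescence with signal-to-noise ratio from the scanned slide images.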 The note with it: higher = more signal.
Experiment [3] is described as follows: plasmodial surface anion channel blockers, osmotic lysis – cell-based, P. falciparum Indochina, OD700, 1 h, primary screen (AID 1154). The following applies: P. falciparum Indochina infected RBC osmotic lysis, higher = more signal, called active from +8 up or from −8 down.
Experiment [4] in a line: plasmodial surface anion channel blockers, osmotic lysis – cell-based, P. falciparum Indochina, OD700, 2 h, primary screen (AID 1155).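 Also: lysis reports solute entry through the parasite surface anion channel PSAC.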 The note with it: P. falciparum Indochina infected erythrocytes, higher = more signal, called active from +8 up or from −8 down.
Experiment [5] can be described thus: changes in parasitized red cell lysis, either direction – P. falciparum Indochina, OD700, 3 h, PSAC antagonist project, primary screen (AID 1156). The following applies: P. falciparum-infected erythrocytes, osmotic lysis, higher = more signal, called active from +8 up or from −8 down.
Experiment [6] in a line: plasmodial surface anion channel blockers, osmotic lysis – cell-based, P. falciparum Indochina, OD700, 18 h, primary screen (AID 1157). The note with it: P. falciparum Indochina infected erythrocytes, osmotic lysis OD700, 18 h; higher = more signal, called active from +8 up or from −8 down.
Experiment [7] can be described thus: S6 kinase pathway phospho-S6 level changes – cell-based, A549, cytoblot, luminescence, serum-stimulated, primary screen (AID 1158).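 Also: serum-stimulated A549 lung adenocarcinoma cells; signal is phosphorylated S6 detected by cytoblot immunostaining with HRP secondary.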 The following applies: 5 h, higher = more signal.
Experiment [8] addresses NADPH oxidase 2 (Homo sapiens) (UniProt P04839). Nature of the experiment: compounds shifting NOX2 Amplex Red fluorescence – cell-based, HEK293-NOX2, PMA-stimulated, NOX inhibitor project, primary screen (AID 1159). Also: test concentration not given here. The note with it: 45 min, higher = more signal, called active from +8 up or from −8 down.
Experiment [9] addresses NADPH oxidase 4 (Homo sapiens) (UniProt Q9NPH5). Nature of the experiment: compounds shifting NOX4 Amplex Red fluorescence – cell-based, HEK293-NOX4, tetracycline-induced, NOX inhibitor project, primary screen (AID 1160). The note with it: HEK293-NOX4, Amplex Red H2O2 fluorescence, 45 min; higher = more signal, called active from +8 up or from −8 down.
Experiment [10] addresses NADPH oxidase 5 (Homo sapiens) (UniProt Q96PH1). Nature of the experiment: compounds shifting NOX5 Amplex Red fluorescence – cell-based, HEK293-NOX5, NOX inhibitor project, primary screen (AID 1161). The following applies: HEK293-NOX5, ionomycin, 45 min, higher = more signal.
A short description of experiment [11]: compound effects on lung adenocarcinoma cell viability – A549, calcein-AM fluorescence, 48 h, basal, profiling panel (AID 1162). Also: test concentration not given here. The following applies: higher = more signal.
Experiment [12] is described as follows: compound effects on differentiated 3T3-L1 adipocyte viability – cell-based, 3T3-L1 adipocytes, calcein-AM fluorescence, 48 h, basal, profiling panel (AID 1163). Also: test concentration not given here. The note with it: 3T3-L1 adipocytes viability, higher = more signal.
A short description of experiment [13]: compound effects on hepatocellular carcinoma cell viability – HepG2, calcein-AM fluorescence, 48 h, basal, profiling panel (AID 1164). Also: test concentration not given here. The following applies: higher = more signal.
Experiment [14] is described as follows: compound effects on multiple myeloma cell viability – MM1S, calcein-AM fluorescence, 48 h, basal, profiling panel (AID 1165).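 Also: viability of MM1S multiple myeloma cells under basal unstimulated conditions; test concentration not given here.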 The note with it: higher = more signal.
Experiment [15] can be described thus: calcein-AM signal in unstimulated myeloma cells – cell-based, calcein-AM fluorescence, 48 h, PK04 Diversity Set, profiling panel (AID 1166).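 Also: cells grown under basal conditions without added stimulus; test concentration not given here.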 The note with it: RPMI8226 myeloma viability, higher = more signal.
Experiment [16] in a line: JC-1 mitochondrial signal, unstimulated HepG2 cells – cell-based, JC-1 fluorescence, 24 h, 100 nL compound, profiling panel (AID 1167). Also: test concentration not given here. The following applies: HepG2 mitochondrial potential, higher = more signal.
A short description of experiment [17]: JC-1 mitochondrial signal, unstimulated adipocytes – cell-based, JC-1 fluorescence, 3T3-L1 adipocytes, 24 h, 100 nL compound, profiling panel (AID 1168). Also: test concentration not given here. The following applies: JC-1 mitochondrial fluorescence, higher = more signal, called active from +8 up or from −8 down.
Experiment [18] is described as follows: JC-1 mitochondrial signal, unstimulated myeloma cells – cell-based, JC-1 fluorescence, RPMI8226, 24 h, 100 nL compound, profiling panel (AID 1169). Also: test concentration not given here. The following applies: JC-1 mitochondrial potential fluorescence, higher = more signal.
Experiment [19] in a line: JC-1 mitochondrial signal, unstimulated MM1S myeloma – cell-based, JC-1 fluorescence, 24 h, 100 nL compound, profiling panel (AID 1170). Also: test concentration not given here. The note with it: MM1S mitochondrial potential, higher = more signal.
The nature of experiment [20]: resazurin metabolic signal in A549 cells – cell-based, resazurin fluorescence, 24 h, PK04 Diversity Set, profiling panel (AID 1171). Also: test concentration not given here. The following applies: A549 viability, higher = more signal, called active from +8 up or from −8 down.

Sequence of NADPH oxidase 2 (Homo sapiens) (P04839 whole entry, looked up): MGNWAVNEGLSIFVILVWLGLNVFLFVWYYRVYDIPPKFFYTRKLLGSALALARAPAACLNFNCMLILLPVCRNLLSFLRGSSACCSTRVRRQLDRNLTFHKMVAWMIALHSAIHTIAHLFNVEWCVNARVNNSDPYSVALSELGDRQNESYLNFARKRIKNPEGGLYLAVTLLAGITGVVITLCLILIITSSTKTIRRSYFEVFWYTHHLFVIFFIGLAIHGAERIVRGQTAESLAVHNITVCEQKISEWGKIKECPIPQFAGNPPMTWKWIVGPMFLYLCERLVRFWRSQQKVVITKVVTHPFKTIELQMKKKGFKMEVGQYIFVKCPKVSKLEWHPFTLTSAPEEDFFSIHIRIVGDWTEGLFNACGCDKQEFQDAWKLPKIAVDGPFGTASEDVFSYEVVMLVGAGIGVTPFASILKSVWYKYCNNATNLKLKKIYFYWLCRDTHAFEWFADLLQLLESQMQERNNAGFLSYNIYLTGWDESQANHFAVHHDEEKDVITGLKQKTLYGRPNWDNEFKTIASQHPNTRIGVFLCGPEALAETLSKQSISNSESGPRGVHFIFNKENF
Sequence of NADPH oxidase 5 (Homo sapiens) (Q96PH1 whole entry, looked up): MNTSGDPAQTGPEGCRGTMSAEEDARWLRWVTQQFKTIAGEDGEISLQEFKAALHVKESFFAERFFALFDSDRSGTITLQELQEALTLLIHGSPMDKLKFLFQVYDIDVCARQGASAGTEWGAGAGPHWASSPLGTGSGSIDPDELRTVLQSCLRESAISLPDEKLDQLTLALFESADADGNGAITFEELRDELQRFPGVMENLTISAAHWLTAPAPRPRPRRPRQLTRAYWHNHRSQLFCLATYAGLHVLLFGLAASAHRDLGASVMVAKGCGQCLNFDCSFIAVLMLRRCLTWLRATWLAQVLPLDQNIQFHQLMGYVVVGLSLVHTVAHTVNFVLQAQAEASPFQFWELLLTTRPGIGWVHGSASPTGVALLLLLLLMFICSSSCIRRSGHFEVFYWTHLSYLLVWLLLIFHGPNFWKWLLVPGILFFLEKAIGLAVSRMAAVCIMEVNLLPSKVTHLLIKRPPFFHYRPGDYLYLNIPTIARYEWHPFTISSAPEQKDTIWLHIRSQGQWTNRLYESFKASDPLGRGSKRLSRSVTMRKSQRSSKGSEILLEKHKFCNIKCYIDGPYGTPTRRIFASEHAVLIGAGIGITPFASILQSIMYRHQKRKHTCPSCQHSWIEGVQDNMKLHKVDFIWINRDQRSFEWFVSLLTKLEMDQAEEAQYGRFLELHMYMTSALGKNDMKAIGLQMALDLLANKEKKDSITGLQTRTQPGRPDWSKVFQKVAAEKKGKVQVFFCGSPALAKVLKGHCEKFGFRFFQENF
Sequence of NADPH oxidase 4 (Homo sapiens) (Q9NPH5 whole entry, looked up): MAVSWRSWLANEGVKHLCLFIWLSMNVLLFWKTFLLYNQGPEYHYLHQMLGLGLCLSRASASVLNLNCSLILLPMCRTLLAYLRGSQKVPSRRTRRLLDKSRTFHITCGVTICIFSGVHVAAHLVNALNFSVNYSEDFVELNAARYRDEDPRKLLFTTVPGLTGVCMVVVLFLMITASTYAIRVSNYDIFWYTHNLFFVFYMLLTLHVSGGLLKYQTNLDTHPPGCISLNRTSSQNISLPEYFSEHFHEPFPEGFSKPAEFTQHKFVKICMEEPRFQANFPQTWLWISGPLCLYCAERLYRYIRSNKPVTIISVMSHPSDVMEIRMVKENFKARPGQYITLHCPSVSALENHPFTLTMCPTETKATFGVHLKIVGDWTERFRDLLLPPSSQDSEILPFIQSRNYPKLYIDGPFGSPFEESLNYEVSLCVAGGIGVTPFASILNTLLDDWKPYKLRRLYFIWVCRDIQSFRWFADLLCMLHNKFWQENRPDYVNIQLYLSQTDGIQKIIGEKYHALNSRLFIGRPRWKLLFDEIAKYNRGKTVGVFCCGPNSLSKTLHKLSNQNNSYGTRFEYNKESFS

On to `CCOC(=O)C1=C[C@@H](C(C)C)N(S(=O)(=O)c2ccc(C)cc2)[C@H]1c1ccccc1F`, for which the z-score was -1.02 (inactive) in [1]; 0.21 (inactive) in experiment [3]; 0.668 (inactive) in experiment [4]; -0.422 (inactive) in [5]; 0.587 (inactive) in experiment [6]; -0.851 in experiment [7]. The z-score is 0.173 (inactive) in experiment [8]; -0.957 (inactive) in [9]; 1.06 in experiment [10]; -1.2 in experiment [11]; 0.0139 in experiment [12]; -0.972 in experiment [13]. Besides, the z-score in experiment [14] was -0.463; in [15], -1.08; in experiment [16] it was 0.175; in [17] it was 0.227 (inactive); in experiment [18] it was -0.128; in experiment [19], -0.581. Further, the z-score in experiment [20] was 1.76 (inactive). This molecule also showed a composite z-score in experiment [2] of 0.389.

On to `CN(C)CCCC[C@@H]1NC(=O)[C@H]2C[C@@H](C(=O)NCCCCCN)[C@@H](c3cccc(OCCO)c3)N2C1=O`, for which the z-score is 0.675 (inactive) in experiment [1]; 1.9 (inactive) in [3]; 0.112 (inactive) in [4]; -1.16 (inactive) in [5]; 0.129 (inactive) in [6]; 0.204 in experiment [7]. Besides, the z-score in experiment [8] is 0.653 (inactive); in [9], 0.222 (inactive); in experiment [10], 1.52; in experiment [11], 0.227; in [12], 0.167; in experiment [13], -0.42. The z-score was -1.44 in [14]; 0.537 in [15]; 1.28 in experiment [16]; 1.18 (inactive) in experiment [17]; 0.51 in experiment [18]; 1.26 in [19]. Further, the z-score in experiment [20] was 0.123 (inactive). For the same molecule, the composite z-score in experiment [2] was 1.28.

As to `C=CCOC(=O)[C@H]1[C@@H]2C(=O)O[C@@H](c3ccccc3)[C@@H](c3ccccc3)N2[C@@H](c2ccc(OCCOC(=O)[C@H]3C[C@H]4C(=O)N[C@@H](CCCCN(C)C)C(=O)N4[C@H]3c3cccc(OCCO)c3)cc2)[C@]12C(=O)Nc1ccc(I)cc12`, the z-score was -1.61 (inactive) in experiment [1]; -1.87 (inactive) in [3]; 0.381 (inactive) in experiment [4]; -0.0437 (inactive) in experiment [5]; 0.375 (inactive) in experiment [6]; -0.529 in experiment [7]. Also, the z-score in experiment [8] is 2.18 (inactive); in experiment [9], 1.01 (inactive); in [10] it was 1.06; in [11], -0.226; in experiment [12], -0.512; in experiment [13], 1.22. Besides, the z-score in [14] is -2.14; in experiment [15] it was -1.82; in experiment [16], -1.92; in [17], -1.13 (inactive); in [18] it was -0.157; in experiment [19] it was -0.465. The z-score in experiment [20] is 0.477 (inactive). In experiment [2], this molecule yielded a composite z-score of -0.156.

For `C=CCN1C(=O)[C@]2(O[C@H](CCO)[C@@H]([Si](C)(C)c3ccc(OC)cc3)[C@@H]2C)c2cc(N(C=O)c3ccccc3)ccc21`, the z-score was 0.35 (inactive) in experiment [1]; 9.23 (active) in experiment [3]; 3.66 (inactive) in experiment [4]; -0.452 (inactive) in [5]; 2.29 (inactive) in experiment [6]; 1.53 in experiment [7]. For the same molecule, the z-score in [8] is 0.474 (inactive); in experiment [9] it was 0.446 (inactive); in experiment [10], 0.327; in [11] it was -3.81; in experiment [12], 0.532; in experiment [13], -4.8. Besides, the z-score in experiment [14] is -3.05; in experiment [15] it was -4.39; in experiment [16], -1.98; in experiment [17], -0.422 (inactive); in experiment [18], -0.993; in experiment [19] it was -2.23. The z-score in experiment [20] was -5.28 (inactive). The molecule also returned a composite z-score in experiment [2] of 0.0774.
